In all, about 310,000 compounds went through this assay and about 14,000 (4.5%) showed an effect of 50% or more. Effects have a minus sign here. The sample as a whole holds a higher share of strong results than the screen did.
The compounds below were run against human ether-à-go-go-related gene (hERG) potassium channel (human, UniProt Q12809) (assay: primary screen, population patch clamp on CHO cells stably expressing hERG; higher = less effect of the substance).
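Note: peak tail current of the secondary pulse compared with the same well before compound.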

human ether-à-go-go-related gene (hERG) potassium channel, sequence (Q12809 whole entry, looked up): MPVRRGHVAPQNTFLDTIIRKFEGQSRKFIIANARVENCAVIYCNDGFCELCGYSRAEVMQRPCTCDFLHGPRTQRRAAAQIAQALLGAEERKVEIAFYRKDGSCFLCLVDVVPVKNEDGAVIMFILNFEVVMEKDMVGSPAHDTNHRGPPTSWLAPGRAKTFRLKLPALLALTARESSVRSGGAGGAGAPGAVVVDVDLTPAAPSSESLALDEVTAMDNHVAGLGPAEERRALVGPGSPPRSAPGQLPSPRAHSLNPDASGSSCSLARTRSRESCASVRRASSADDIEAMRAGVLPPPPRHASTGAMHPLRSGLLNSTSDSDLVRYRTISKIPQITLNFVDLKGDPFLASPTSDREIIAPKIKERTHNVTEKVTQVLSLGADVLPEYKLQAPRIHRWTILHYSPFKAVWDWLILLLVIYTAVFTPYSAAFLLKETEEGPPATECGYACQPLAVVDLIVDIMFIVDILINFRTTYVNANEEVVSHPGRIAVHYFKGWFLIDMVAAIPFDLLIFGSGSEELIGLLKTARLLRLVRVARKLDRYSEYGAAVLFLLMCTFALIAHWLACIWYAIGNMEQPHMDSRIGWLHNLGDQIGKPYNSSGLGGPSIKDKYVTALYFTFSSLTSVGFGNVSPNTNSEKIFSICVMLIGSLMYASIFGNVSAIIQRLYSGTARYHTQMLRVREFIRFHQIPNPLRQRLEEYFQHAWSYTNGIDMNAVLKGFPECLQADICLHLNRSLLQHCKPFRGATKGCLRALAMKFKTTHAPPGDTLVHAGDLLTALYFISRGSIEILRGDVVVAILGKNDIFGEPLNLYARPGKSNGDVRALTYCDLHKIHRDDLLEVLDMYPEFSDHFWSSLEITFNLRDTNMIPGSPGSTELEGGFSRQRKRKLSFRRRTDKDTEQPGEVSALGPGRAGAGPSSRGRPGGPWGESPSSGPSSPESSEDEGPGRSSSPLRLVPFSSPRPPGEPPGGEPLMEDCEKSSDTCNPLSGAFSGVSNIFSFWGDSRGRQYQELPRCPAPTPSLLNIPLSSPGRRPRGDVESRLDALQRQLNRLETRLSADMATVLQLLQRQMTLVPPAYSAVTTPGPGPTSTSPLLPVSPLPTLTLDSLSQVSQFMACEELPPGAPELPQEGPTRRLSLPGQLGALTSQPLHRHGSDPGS

Compared with `Cc1ccc(S(=O)(=O)N2CCN(C(=O)COC(=O)c3c(C)noc3C)CC2)c(C)c1`, `Cc1ccc(OCC(=O)N2CCN(Cc3ccc4c(c3)OCO4)CC2)cc1C` is lower in “hERG current change (%, negative = inhibition) at 10uM” value: -18.8% for the first, -24.6% for the second.

First: COCCCNC(=O)CN(c1ccc(Cl)c(Cl)c1)S(C)(=O)=O
Second: Cc1ccc(-c2nc(N)n(S(C)(=O)=O)n2)cc1
The “hERG current change (%, negative = inhibition) at 10uM” value of the first is lower: -10.9% for the first, 7.05% for the second.

First: Cc1ccc(NCC(=O)N/N=C\c2cccc(O)c2)cc1
Second: O=C(/C=C/c1ccccc1[N+](=O)[O-])NNC(=O)c1ccncc1
The “hERG current change (%, negative = inhibition) at 10uM” value of the first is higher: 1.98% for the first, -7.86% for the second.

Compared with `C=CCNC(=S)N1CCOCC1`, `CCc1cccc(CC)c1NC(=O)C1CCN(C(=O)c2ccco2)CC1` is higher in “hERG current change (%, negative = inhibition) at 10uM” value: -1.69% for the first, 2.93% for the second.

Going from `CCOc1ccccc1NC1=C(Cl)C(=O)N(c2ccc(OC)cc2)C1=O` to `COc1ccc(C(=O)OCn2nnc3ccccc3c2=O)cc1OC`, the “hERG current change (%, negative = inhibition) at 10uM” value rises from -10.4% to 8.71%.

Compared with `Cc1cc(=O)oc2cc(OCC(=O)N3CCN(Cc4ccc5c(c4)OCO5)CC3)ccc12`, `CCCc1cc(=O)oc2cc(OCC(=O)N3CCN(Cc4ccc5c(c4)OCO5)CC3)ccc12` is lower in “hERG current change (%, negative = inhibition) at 10uM” value: -42.9% for the first, -57% for the second.

First: CC(Oc1ccccc1)C(=O)N=C1SC2CS(=O)(=O)CC2N1Cc1ccc(F)cc1 (stereo not drawn)
Second: O=C(Nc1nc(-c2ccccc2)cs1)c1ccc2c(=O)n3c(nc2c1)CCCCC3
The “hERG current change (%, negative = inhibition) at 10uM” value of the first is lower: -24.6% for the first, -23.8% for the second.

First: O=C(Nc1ccc(Br)cc1)C1C2C=CC3(O2)C1C(=O)N(CCN1CCOCC1)C3C(=O)NC1CCCCC1 (stereo not drawn)
Second: O=C(Nc1ccc(Br)cc1)C1C2C=CC3(O2)C1C(=O)N(CCN1CCCCC1)C3C(=O)NC1CCCCC1 (stereo not drawn)
The “hERG current change (%, negative = inhibition) at 10uM” value of the first is higher: -3.6% for the first, -59.8% for the second.

Going from `Cc1cc(C)cc(NC(=O)C2C3C=CC4(O3)C2C(=O)N(CCN2CCCCC2)C4C(=O)NC2CCCCC2)c1` (stereo not drawn) to `O=C(Nc1ccc(Cl)c(Cl)c1)C1C2C=CC3(O2)C1C(=O)N(CCN1CCCCC1)C3C(=O)NC1CCCCC1` (stereo not drawn), the “hERG current change (%, negative = inhibition) at 10uM” value falls from -40.3% to -60.8%.

First: O=C(Nc1ccc(Cl)cc1)C1C2C=CC3(O2)C1C(=O)N(CCN1CCCCC1)C3C(=O)NC1CCCCC1 (stereo not drawn)
Second: Cc1ccc(NC(=O)C2C3C=CC4(O3)C2C(=O)N(CCCN2CCCCC2)C4C(=O)NC2CCCCC2)cc1Cl (stereo not drawn)
The “hERG current change (%, negative = inhibition) at 10uM” value of the first is lower: -44.1% for the first, 16.3% for the second.

First: CC(C)(C)n1nc2c(c1NC(=O)c1ccccc1F)CS(=O)C2 (stereo not drawn)
Second: O=C(Nc1ccccc1Cl)c1ccc2c(=O)n3c(nc2c1)CCC3
The “hERG current change (%, negative = inhibition) at 10uM” value of the first is higher: 15.6% for the first, -6.14% for the second.

First: Cc1ccc2cc(/C=C/C(=O)c3ccco3)c(Cl)nc2c1
Second: COc1ccc(C)cc1NC(=O)c1ccc2c(=O)n3c(nc2c1)CCCCC3
The “hERG current change (%, negative = inhibition) at 10uM” value of the first is higher: 15.2% for the first, -42.5% for the second.

Compared with `Cc1cc(C)c2nc(NC(=O)c3ccc4c(=O)n5c(nc4c3)CCCCC5)sc2c1`, `Cc1csc(NC(=O)c2ccc3c(=O)n4c(nc3c2)CCCCC4)n1` is lower in “hERG current change (%, negative = inhibition) at 10uM” value: 13.9% for the first, -80.3% for the second.

First: O=C(Nc1ccccn1)c1ccc2c(=O)n3c(nc2c1)CCCCC3
Second: Cc1cccc(NC(=O)c2ccc3c(=O)n4c(nc3c2)CCCCC4)n1
The “hERG current change (%, negative = inhibition) at 10uM” value of the first is higher: -47.2% for the first, -67.2% for the second.

First: Cc1ccc(-c2csc(NC(=O)c3ccc4c(=O)n5c(nc4c3)CCCCC5)n2)cc1
Second: Cc1ccc(NC(=O)c2ccc3c(=O)n4c(nc3c2)CCCCC4)nc1
The “hERG current change (%, negative = inhibition) at 10uM” value of the first is higher: -6.65% for the first, -60.4% for the second.

— paper PMC4336329 (PLoS ONE, 2015)
